# Data published in PubChem BioAssay (Tox21).
# Unmarked numbers belong to inactive results. Inconclusive results are not listed. Where a call stands in place of a potency, no number is given. Calls of active or inactive are those of the source. Unless noted, calls come from the whole dose curve; as a rule, active = well fitted curve in the direction sought with a large enough effect in the repeat runs; inconclusive = weak or mixed curves; inactive = no such curve, though single readings can be large; an effect the other way counts as inactive or inconclusive.
# Tests used:
# [1] = target: Progesterone receptor (Homo sapiens) (UniProt P06401); experiment: qHTS assay to identify small molecule agonists of the progesterone receptor (PR) signaling pathway (AID 1346784; calls by dose curve; note: nearly all actives have a fitted effect of over 30% in size)
# In short: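 Agonist qHTS: compounds pinned onto 3,000 PR-UAS-bla HEK 293T cells per well in charcoal-stripped serum medium, 16hr at 37C, then beta-lactamase activity measured by LiveBLAzer FRET fluorescence after 2 hours at room temperature.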
# [2] = target: Progesterone receptor (Homo sapiens) (UniProt P06401); experiment: qHTS assay to identify small molecule antagonists of the progesterone receptor (PR) signaling pathway (AID 1346795; active = well fitted inhibition curve with a large enough effect in the signal ratio in the repeat runs, not every such curve was filed as active; the % refers to the signal ratio; note: potency is the fitted concentration of half-maximal effect)
# In short: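 Antagonist mode with agonist R5020 at 1 nM final and 16 hr incubation at 37C. Reporter was beta-lactamase driven by UAS in HEK293T (PR-UAS-bla), 2% charcoal-stripped serum; signal from LiveBLAzer FRET substrate, 2 hr at room temperature.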
# [3] = qHTS assay to identify small molecule antagonists of the progesterone receptor (PR) signaling pathway - cell viability counter screen (AID 1346798); note: series mostly up to about 92 µM; nearly all actives have a fitted effect of over 50% in size
# In short: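 Cytotoxicity read as CellTiter-Glo luminescence (30 min, room temperature) in the same wells as the beta-lactamase readout. HEK293T PR-UAS-bla cells in charcoal-stripped 2% FBS received compound and R5020, then 16 h at 37C, 5% CO2.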
# [4] = qHTS assay to identify small molecule agonists of the progesterone receptor (PR) signaling pathway - cell viability counter screen (AID 1346799; calls by dose curve; note: nearly all actives have a fitted effect of over 45% in size)
# In short: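 Cytotoxicity measured by CellTiter-Glo luminescence (30 min, RT) in the same wells as the PR beta-lactamase agonist read. Those HEK293T cells had 16 h compound treatment at 37 C in 2% charcoal-stripped FBS medium.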
# [5] = qHTS assay to identify small molecule antagonists of the TGF-beta/Smad signaling pathway - cell viability counter screen (AID 1346824); note: nearly all actives have a fitted effect of over 50% in size
# In short: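 SBE-bla HEK 293T cells, incubated overnight, then compound plus 0.25 ng/mL TGF-beta1 (stock added) for 5 hr at 37 C. Viability was read in the same wells by CellTiter-Glo luminescence after 30 min at room temperature.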
# [6] = qHTS assay to identify small molecule agonists of the TGF-beta/Smad signaling pathway - cell viability counter screen (AID 1346829); note: top concentration of the series differs between compounds; nearly all actives have a fitted effect of over 45% in size
# In short: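 Compound-treated SBE-bla HEK 293T cells (5 hr, 37 C) were assessed for viability with CellTiter-Glo in parallel with the reporter read.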
# [7] = qHTS assay to identify small molecule agonists of the TGF-beta/Smad signaling pathway (AID 1346859; active = well fitted activation curve with a large enough effect in the signal ratio in the repeat runs, not every such curve was filed as active; the % refers to the signal ratio; note: series mostly up to about 77 µM)
# In short: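 Fluorescence (ex 405 nm; em 460 and 530 nm) was read 2 h after LiveBLAzer FRET substrate at RT. The preceding compound treatment of overnight-plated SBE-bla HEK293T cells lasted 5 h at 37 C.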
# [8] = target: Thyrotropin-releasing hormone receptor (Homo sapiens) (UniProt P34981); experiment: qHTS assay to identify small molecule antagonists of the thyrotropin-releasing hormone receptor (TRHR) signaling pathway (AID 1346877; active = well fitted inhibition curve with a large enough effect in the repeat runs, not every such curve was filed as active; note: series mostly up to about 51 µM)
# In short: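 Following an 18 h incubation at 37 °C and a 2 h calcium dye load, TRHR-HEK293 cells were exposed to compound (5 min, room temperature) and challenged with TRH, 1 nM final.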
# [9] = target: Thyrotropin-releasing hormone receptor (Homo sapiens) (UniProt P34981); experiment: qHTS assay to identify small molecule agonists of the thyrotropin-releasing hormone receptor (TRHR) signaling pathway (AID 1346891; calls by dose curve; note: series mostly up to about 58 µM)
# In short: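 Agonist-mode intracellular calcium readout: kinetic fluorescence over 3 min at 1 s intervals after compound addition to TRHR-HEK293 cells (18 h seeded, 2 h dye-loaded at 37 C). Fifteen concentrations, triplicates.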
# [10] = Human pregnane X receptor (PXR) small molecule agonists, qHTS cell viability counter screen (AID 1346977); note: nearly all actives have a fitted effect of over 50% in size; note: potency is the fitted concentration of half-maximal effect
# In short: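 Same-well viability read: CellTiter-Fluor added after 23 hr compound exposure, fluorescence measured 1 hr later. Cells were PXR-Luc HepG2 seeded at 2,000/well in 5% charcoal-stripped FBS medium, rested 5 hr before dosing at 37 C.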
# [11] = Caspase-3/7 induction in HepG2 cells by small molecules, qHTS assay (AID 1346978); note: nearly all actives have a fitted effect of over 15% in size
# In short: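 Wild-type HepG2 cells, 2,000/well, settled 5 hr at 37 C and 5% CO2, then compound-treated for 17 hr; caspase-3/7 activity read by luminescent Caspase-Glo 3/7 after 30 min at room temperature.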
# [12] = Caspase-3/7 induction in CHO-K1 cells by small molecules, qHTS cell viability counter screen (AID 1346979); note: nearly all actives have a fitted effect of over 35% in size; note: potency is the fitted concentration of half-maximal effect
# In short: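 Cytotoxicity counter screen: CellTiter-Fluor added to compound-treated wild-type CHO-K1 cells at 16 h (37C, 5% CO2), fluorescence measured 1 h later; same wells as caspase-3/7 measurement.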
# [13] = Caspase-3/7 induction in CHO-K1 cells by small molecules, qHTS assay (AID 1346980); note: nearly all actives have a fitted effect of over 15% in size
# In short: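 Wild-type CHO-K1 cells exposed to compounds for 17hr at 37 C, 5% CO2. Caspase-3/7 activity then measured by Caspase-Glo 3/7 luminescence after 30min at room temperature.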
# [14] = Caspase-3/7 induction in HepG2 cells by small molecules, qHTS cell viability counter screen (AID 1346981); note: nearly all actives have a fitted effect of over 30% in size; note: potency is the fitted concentration of half-maximal effect; for activity change, negative = cytotoxicity: series mostly up to about 92 µM
# In short: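 Viability determined by CellTiter-Fluor fluorescence in HepG2 wells also used for the luminescent Caspase-Glo 3/7 read. Compounds were present for 16 hr at 37 C, 5% CO2 before reagent addition.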
# [15] = target: Nuclear receptor subfamily 1 group I member 2 (Homo sapiens) (UniProt O75469); experiment: Human pregnane X receptor (PXR) small molecule agonists, qHTS assay (AID 1346982); note: nearly all actives have a fitted effect of over 35% in size
# In short: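 Compound-induced hPXR transactivation of a CYP3A4 luciferase reporter was scored in HepG2 PXR-Luc cells over 24 hr at 37 C, 5% CO2, by luminescence.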
# [16] = target: Cytochrome P450 2D6 (Homo sapiens) (UniProt P10635); experiment: Cytochrome P450 Family 2 Subfamily D Member 6 (CYP2D6) small molecule antagonists: luciferase reporter qHTS assay (AID 1671196); note: nearly all actives have a fitted effect of over 50% in size; note: potency is the fitted concentration of half-maximal effect; for activity change, negative = inhibition: series mostly up to about 120 µM
# In short: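 Each well received CYP2D6 with its proluciferin substrate and chemical, sat 10 min, then got NADPH regeneration solution for 1 h at room temperature. Luminescence in RLU served as the activity measure.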
# [17] = target: Nuclear receptor subfamily 1 group I member 2 (Rattus norvegicus) (UniProt Q9R1A7); experiment: Rat pregnane X receptor (rPXR) activation by small molecules, qHTS assay (AID 1346983); settings: rPXR luciferase reporter cells, One-Glo luminescence, 24 h; max activation: active compounds read high; note: nearly all actives have a fitted effect of over 20% in size
# In short: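 Cell-based rPXR activation assay: rPXR cells, 2,000 per well, rested 5hr at 37 C, then exposed to compounds in DMSO for 24 hr at 37 C. Luciferase activity read by One-Glo luminescence after 30 min at room temperature.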
# [18] = target: Nuclear receptor subfamily 1 group I member 2 (Homo sapiens) (UniProt O75469); experiment: CYP3A4 induction through human pregnane X receptor (PXR) by small molecules, qHTS assay (AID 1346984); note: nearly all actives have a fitted effect of over 40% in size
# In short: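 Readings come from a luciferase reporter: DPX-2 cells, which are HepG2 cotransfected with PXR and a CYP3A4-promoter construct, were exposed to test compounds for 24 h at 37C before One-Glo detection.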
# [19] = target: Cytochrome P450 2C19 (Homo sapiens) (UniProt P33261); experiment: Cytochrome P450 Family 2 Subfamily C Member 19 (CYP2C19) small molecule antagonists: luciferase reporter qHTS assay (AID 1671197); note: potency is the fitted concentration of half-maximal effect; nearly all actives have a fitted effect of over 65% in size
# In short: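 P450-Glo CYP2C19 screening system; proluciferin substrate; DMSO compound stocks; 10 min RT preincubation; NADPH regeneration, 1 h at 37C; luciferin detection reagent, 20 min RT; luminescence as RLU.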
# Sequence of Nuclear receptor subfamily 1 group I member 2 (Homo sapiens) (O75469 whole entry, looked up): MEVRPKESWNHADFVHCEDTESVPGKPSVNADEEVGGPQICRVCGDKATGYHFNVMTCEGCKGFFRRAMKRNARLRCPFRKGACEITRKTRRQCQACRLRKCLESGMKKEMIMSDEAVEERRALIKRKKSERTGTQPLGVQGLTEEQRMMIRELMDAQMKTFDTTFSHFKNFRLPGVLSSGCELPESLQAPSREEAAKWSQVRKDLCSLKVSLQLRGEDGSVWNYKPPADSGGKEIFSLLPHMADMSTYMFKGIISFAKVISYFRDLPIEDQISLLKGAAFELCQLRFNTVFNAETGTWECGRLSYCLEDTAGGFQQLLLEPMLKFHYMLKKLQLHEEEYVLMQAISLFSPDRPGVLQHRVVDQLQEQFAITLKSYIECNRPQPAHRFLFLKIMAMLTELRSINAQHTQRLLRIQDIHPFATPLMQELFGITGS
# Sequence of Progesterone receptor (Homo sapiens) (P06401 whole entry, looked up): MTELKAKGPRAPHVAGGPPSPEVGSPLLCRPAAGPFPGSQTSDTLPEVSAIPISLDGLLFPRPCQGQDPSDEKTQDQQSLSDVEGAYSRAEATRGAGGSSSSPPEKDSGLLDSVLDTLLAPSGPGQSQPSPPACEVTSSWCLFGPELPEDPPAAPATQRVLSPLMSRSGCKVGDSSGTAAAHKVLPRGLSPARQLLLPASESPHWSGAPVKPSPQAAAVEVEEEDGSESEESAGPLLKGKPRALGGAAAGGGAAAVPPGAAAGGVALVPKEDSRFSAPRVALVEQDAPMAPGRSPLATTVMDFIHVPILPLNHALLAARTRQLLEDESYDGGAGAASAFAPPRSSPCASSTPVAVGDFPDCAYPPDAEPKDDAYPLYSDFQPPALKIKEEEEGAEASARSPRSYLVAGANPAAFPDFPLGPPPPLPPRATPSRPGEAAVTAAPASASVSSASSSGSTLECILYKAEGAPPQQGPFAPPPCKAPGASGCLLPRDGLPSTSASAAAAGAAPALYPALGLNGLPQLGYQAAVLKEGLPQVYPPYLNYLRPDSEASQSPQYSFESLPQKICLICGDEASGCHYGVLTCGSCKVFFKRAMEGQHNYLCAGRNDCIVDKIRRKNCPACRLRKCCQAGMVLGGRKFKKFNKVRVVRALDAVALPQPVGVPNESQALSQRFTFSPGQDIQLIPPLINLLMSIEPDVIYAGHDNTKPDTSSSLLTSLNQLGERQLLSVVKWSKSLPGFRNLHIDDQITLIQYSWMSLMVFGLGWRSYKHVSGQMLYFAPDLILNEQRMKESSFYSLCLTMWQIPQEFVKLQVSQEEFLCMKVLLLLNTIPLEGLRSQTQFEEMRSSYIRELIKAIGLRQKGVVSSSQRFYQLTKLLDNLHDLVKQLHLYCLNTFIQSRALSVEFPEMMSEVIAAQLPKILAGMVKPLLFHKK
# Sequence of Cytochrome P450 2D6 (Homo sapiens) (P10635 whole entry, looked up): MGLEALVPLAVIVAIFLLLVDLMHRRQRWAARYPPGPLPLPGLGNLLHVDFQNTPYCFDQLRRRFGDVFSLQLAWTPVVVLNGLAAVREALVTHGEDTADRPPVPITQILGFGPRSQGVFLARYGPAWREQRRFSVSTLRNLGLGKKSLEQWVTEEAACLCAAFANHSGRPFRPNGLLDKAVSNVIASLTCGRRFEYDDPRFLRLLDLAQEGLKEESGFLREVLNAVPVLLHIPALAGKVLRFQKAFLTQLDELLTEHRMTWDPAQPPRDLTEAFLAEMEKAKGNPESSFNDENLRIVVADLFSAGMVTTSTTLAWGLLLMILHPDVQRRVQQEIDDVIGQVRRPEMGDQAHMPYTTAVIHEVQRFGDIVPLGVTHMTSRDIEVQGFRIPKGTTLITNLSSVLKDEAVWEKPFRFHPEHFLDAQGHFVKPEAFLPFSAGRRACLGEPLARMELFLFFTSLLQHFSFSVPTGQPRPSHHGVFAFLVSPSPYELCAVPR
# Sequence of Thyrotropin-releasing hormone receptor (Homo sapiens) (P34981 whole entry, looked up): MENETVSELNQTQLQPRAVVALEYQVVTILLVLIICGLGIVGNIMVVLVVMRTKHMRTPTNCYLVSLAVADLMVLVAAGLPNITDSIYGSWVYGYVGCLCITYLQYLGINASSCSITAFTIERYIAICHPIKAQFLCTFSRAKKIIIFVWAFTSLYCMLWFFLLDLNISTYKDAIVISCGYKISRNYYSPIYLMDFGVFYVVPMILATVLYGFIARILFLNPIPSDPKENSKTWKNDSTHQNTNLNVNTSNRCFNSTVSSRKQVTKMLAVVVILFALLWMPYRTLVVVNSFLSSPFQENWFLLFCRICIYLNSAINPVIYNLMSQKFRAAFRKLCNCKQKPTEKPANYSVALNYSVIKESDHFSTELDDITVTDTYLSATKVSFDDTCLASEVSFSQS
# Sequence of Cytochrome P450 2C19 (Homo sapiens) (P33261 whole entry, looked up): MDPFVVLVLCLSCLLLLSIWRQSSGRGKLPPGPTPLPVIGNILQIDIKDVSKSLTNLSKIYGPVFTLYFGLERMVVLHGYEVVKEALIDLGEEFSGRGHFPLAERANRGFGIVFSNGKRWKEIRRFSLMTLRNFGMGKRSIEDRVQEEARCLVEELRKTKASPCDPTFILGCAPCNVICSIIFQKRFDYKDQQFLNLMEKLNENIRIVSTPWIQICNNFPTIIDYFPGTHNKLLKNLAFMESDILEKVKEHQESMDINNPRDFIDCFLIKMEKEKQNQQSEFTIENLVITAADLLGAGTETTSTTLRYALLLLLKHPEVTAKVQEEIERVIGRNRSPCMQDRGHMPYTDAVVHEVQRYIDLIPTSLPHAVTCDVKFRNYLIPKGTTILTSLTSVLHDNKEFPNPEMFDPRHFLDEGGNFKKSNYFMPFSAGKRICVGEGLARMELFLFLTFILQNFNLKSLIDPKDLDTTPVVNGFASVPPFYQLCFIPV
# Sequence of Nuclear receptor subfamily 1 group I member 2 (Rattus norvegicus) (Q9R1A7 whole entry, looked up): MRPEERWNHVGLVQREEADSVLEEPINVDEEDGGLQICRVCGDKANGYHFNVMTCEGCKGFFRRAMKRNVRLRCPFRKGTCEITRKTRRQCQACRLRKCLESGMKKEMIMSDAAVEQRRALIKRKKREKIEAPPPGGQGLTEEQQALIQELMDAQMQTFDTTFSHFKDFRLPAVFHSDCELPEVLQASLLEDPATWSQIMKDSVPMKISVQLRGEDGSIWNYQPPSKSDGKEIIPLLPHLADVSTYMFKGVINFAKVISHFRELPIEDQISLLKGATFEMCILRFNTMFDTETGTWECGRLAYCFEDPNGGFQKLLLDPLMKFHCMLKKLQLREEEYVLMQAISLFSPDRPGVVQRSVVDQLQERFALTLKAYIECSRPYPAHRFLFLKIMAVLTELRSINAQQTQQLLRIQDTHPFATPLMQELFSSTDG
compound,measurement,setting,value
O=[N+]([O-])c1ccc(NCCO)c(OCCO)c1,Potency,[1],inactive
same,Potency,[2],inactive
same,Potency,[3],inactive
same,Potency,[4],inactive
same,Potency,[5],inactive
same,outcome,[6],inactive
same,Potency,[7],inactive
same,outcome,[8],inactive
same,Potency,[9],inactive
same,Potency,[10],48.6 µM (active)
same,Potency,[11],inactive
same,Potency,[12],48.6 µM (active)
same,Potency,[13],inactive
same,Potency,[14],27.3 µM (active)
same,Potency,[15],inactive
same,Potency,[16],inactive
CCOC(=O)c1cccnc1,Potency,[1],inactive
same,Potency,[2],inactive
same,Potency,[3],inactive
same,Potency,[4],inactive
same,Potency,[5],inactive
same,outcome,[6],inactive
same,Potency,[7],inactive
same,outcome,[8],inactive
same,Potency,[9],inactive
same,Potency,[11],inactive
same,Potency,[12],inactive
same,Potency,[13],inactive
same,Potency,[14],inactive
same,Potency,[15],inactive
same,max activation,[17],-3.51%
same,Potency,[18],inactive
same,Potency,[16],inactive
CC(CSC(=O)c1ccccc1)C(=O)N1C[C@@H](Sc2ccccc2)C[C@H]1C(=O)O (stereo not given in full),activation,[1],-0.419% [at 19 µM]
same,"activity change, negative = inhibition",[2],1.77% [at 18.9 µM]
same,"activity change, negative = cytotoxicity",[3],-8.73% [at 18.9 µM]
same,"activity change, negative = cytotoxicity",[4],-1.53% [at 19 µM]
same,"viability change, negative = cytotoxic",[5],-6.88% [at 15.8 µM]
same,"activity change, negative = cytotoxicity",[6],4% [at 15.8 µM]
same,activation,[7],0.21% [at 15.8 µM]
same,"activity, negative = inhibition",[8],-5.47% [at 10.5 µM]
same,activation,[9],-0.201% [at 11.8 µM]
same,"activity change, negative = cytotoxicity",[10],14.3% [at 19 µM]
same,caspase activation,[11],0.287% [at 19 µM]
same,"activity change, negative = cytotoxicity",[12],-1.81% [at 19 µM]
same,caspase-3/7 activation,[13],0.0462% [at 19 µM]
same,"activity change, negative = cytotoxicity",[14],-2.03% [at 19 µM]
same,activation,[15],21.6% [at 19 µM]
same,max activation,[17],-2.82%
same,Potency,[18],inactive
same,"activity change, negative = inhibition",[16],2.02% [at 23.6 µM]
C=C(C)C(=O)OCCOCC,Potency,[1],inactive
same,Potency,[2],inactive
same,Potency,[3],inactive
same,Potency,[4],inactive
same,Potency,[5],inactive
same,outcome,[6],inactive
same,Potency,[7],inactive
same,outcome,[8],inactive
same,Potency,[9],inactive
same,Potency,[10],inactive
same,Potency,[11],inactive
same,Potency,[12],inactive
same,Potency,[13],inactive
same,Potency,[14],inactive
same,Potency,[15],inactive
same,Potency,[16],31.9 µM (active)
same,Potency,[19],80 µM (active)
CCOC(=O)C(=O)CCc1ccccc1,Potency,[1],inactive
same,Potency,[2],inactive
same,Potency,[3],inactive
same,Potency,[4],inactive
same,Potency,[5],inactive
same,outcome,[6],inactive
same,Potency,[7],inactive
same,outcome,[8],inactive
same,Potency,[9],inactive
same,Potency,[10],inactive
same,Potency,[11],inactive
same,Potency,[12],inactive
same,Potency,[13],inactive
same,Potency,[14],inactive
same,Potency,[15],inactive
CCCCC(CC)CN1C(=O)C2C3C=CC(C3)C2C1=O (stereo not given),Potency,[1],inactive
same,Potency,[2],34.4 µM (active)
same,Potency,[3],inactive
same,Potency,[4],inactive
same,Potency,[5],inactive
same,outcome,[6],inactive
same,Potency,[7],inactive
same,outcome,[8],inactive
same,Potency,[9],inactive
same,Potency,[10],inactive
same,Potency,[11],inactive
same,Potency,[12],inactive
same,Potency,[13],inactive
same,Potency,[14],inactive
same,Potency,[16],31.7 µM (active)
same,Potency,[19],3.56 µM (active)
C=CC1CC2C=CC1C2 (stereo not given),Potency,[1],inactive
same,Potency,[2],inactive
same,Potency,[3],inactive
same,Potency,[4],inactive
same,Potency,[5],inactive
same,outcome,[6],inactive
same,Potency,[7],inactive
same,outcome,[8],inactive
same,Potency,[9],inactive
same,Potency,[10],inactive
same,Potency,[11],inactive
same,Potency,[12],inactive
same,Potency,[13],inactive
same,Potency,[14],inactive
same,Potency,[15],inactive
same,Potency,[16],inactive
